NLRP3 yeast inh: NALP3 inflammasome inhibitors in reconstituted yeast, primary screen, luminescence, uHTS | Yeast reconstituted NLRP3/ASC/caspase-1, beta-gal luminescence, 24 h | inhibition, % at 10 µM | hit rate 0.39% among 330,000 | AID 2825, 2010;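 active means inhibition of 50% or more; inactive means inhibition below 50%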;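 further: plate controls were induced DMSO wells for no effect and uninduced yeast grown without galactose for full effect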
V-ATPase pH: regulators of yeast V-ATPase proton pumping, primary screen, pHLuorin cytosolic pH fluorescence; hit rate 0.37% among 350,000; S. cerevisiae; response, % at 10 µM; in the data active means response mostly above about 7.3%, no sharp cut-off; inactive means mostly below about 5.4%; further: actives read high
tim23-1 inh: growth inhibitors of tim23-1 mutant yeast, primary screen, luminescence, uHTS | S. cerevisiae tim23-1 growth, BacTiter-Glo luminescence, 24 h | inhibition, % at 20 µM | hit rate 1.3% among 330,000 | AID 463212, 2010;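 active means growth inhibition of the mutant yeast at or above 50%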;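 further: temperature-sensitive mutant grown at 25 °C; plate controls were DMSO-treated mutant yeast for no effect and medium wells lacking yeast for full effect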
TIM10 inh: growth inhibitors of isogenic TIM10 control yeast, primary screen, counter-screen for tim10-1 yeast inhibitor project, luminescence, uHTS; S. cerevisiae TIM10 strain growth, BacTiter-Glo luminescence, 24 h; inhibition, % at 10 µM; hit rate 1.4% among 330,000;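 active means inhibition of 40% or more at the single tested concentration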;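 further: wild-type TIM10 isogenic control strain grown at permissive 25 °C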
NALP1 yeast inh: NALP1 inflammasome inhibitors in reconstituted yeast, colorimetric, S. cerevisiae, triplicate retest. hit rate 0.61% among 280,000. AID 2071, 2009. S. cerevisiae NALP1/ASC/caspase-1 growth, X-gal OD620, 72 h. inhibition, % at 10 µM; in the data active means inhibition mostly above about 24%, no sharp cut-off; inactive means mostly below about 32%
tim10-1 inh: growth inhibitors of tim10-1 mutant yeast, primary screen, luminescence, uHTS; hit rate 2.2% among 330,000; S. cerevisiae tim10-1 ts strain growth, BacTiter-Glo, 24 h; inhibition, % at 20 µM; AID 463190, 2010;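 active means inhibition of at least 40%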;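 further: mutant grown at 25 °C; 0% = DMSO wells with yeast and 100% = wells holding no yeast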
VATPase regulator: yeast V-ATPase proton pumping modulators, confirmation, S. cerevisiae, pH-sensitive GFP, second cherry-pick. S. cerevisiae pHLuorin cytosolic pH, V-ATPase proton transport. shares compounds with V-ATPase pH. hit rate 2% among 980. response, % at 10 µM; in the data active means response above about 24%;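 further: plate controls were vehicle wells for no effect and positive control wells for full effect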
An asterisk follows results filed as active. An excerpt weighted towards active compounds, which were near 4.2% of everything screened.

Results for COc1c2c(cc3oc(=O)c4c5ccc(O)cc5oc4c13)OC(C)(C)CC2 ?
NLRP3 yeast inh: 8.0; V-ATPase pH: -1.9; tim23-1 inh: 12.2; TIM10 inh: 2.2; tim10-1 inh: 8.2

How did CC(=O)Nc1ccc(NC(=O)c2ccc(NS(=O)(=O)c3cc(C(C)(C)C)cc(C)c3C)cc2)cc1 do in these assays?
NLRP3 yeast inh: 3.5; V-ATPase pH: 10.9*; tim23-1 inh: -11.1; TIM10 inh: 2.5; NALP1 yeast inh: 27.5; tim10-1 inh: -0.6; VATPase regulator: 2.0

What do the screens show for `CC(C)(C)OC(=O)NCc1ccc(CNC(=O)c2[nH]cnc2C(=O)NCC(=O)OCc2ccccc2)cc1`?
NLRP3 yeast inh: -4.9; V-ATPase pH: 0.9; tim23-1 inh: 7.2; TIM10 inh: 0.2; NALP1 yeast inh: -4.9; tim10-1 inh: 9.2

Results for Cc1cc(C)c(C(=O)COC(=O)c2cccc(S(=O)(=O)N3CCOCC3)c2)cc1C ?
V-ATPase pH: -2.1

How did CCNC(=S)NC1CC2CCCC(C1)N2Cc1ccc(C)cc1 (configuration not stated) do in these assays?
NLRP3 yeast inh: 7.9; V-ATPase pH: 6.3*; tim23-1 inh: -2.5; TIM10 inh: 0.7; NALP1 yeast inh: -8.7; tim10-1 inh: 3.0; VATPase regulator: 2.3

Results for COC(=O)c1ccccc1NC(=O)C1CCCN(S(=O)(=O)c2ccc(F)cc2)C1 (configuration not stated) ?
NLRP3 yeast inh: 33.3; V-ATPase pH: 0.5; tim23-1 inh: 39.8; TIM10 inh: 9.9; NALP1 yeast inh: 36.6; tim10-1 inh: 26.7

How did CN(CCOc1ccc(-c2ccn(S(=O)(=O)c3ccc(Cl)cc3)n2)cc1)c1ccccn1 do in these assays?
NLRP3 yeast inh: -1.1; V-ATPase pH: 10.2*; tim23-1 inh: 7.1; TIM10 inh: 6.2; NALP1 yeast inh: 14.5; tim10-1 inh: 15.1; VATPase regulator: 1.4

How did CCSc1nnc(-c2ccc(Cl)cc2)c2ccccc12 do in these assays?
NLRP3 yeast inh: 6.3; V-ATPase pH: -1.0; tim23-1 inh: 21.8; TIM10 inh: 12.0; NALP1 yeast inh: 12.1; tim10-1 inh: 9.7

How did COc1ccc(N(CC(=O)N/N=C/c2cc(Br)c(C)o2)S(=O)(=O)c2ccc(NC(C)=O)cc2)cc1 do in these assays?
NLRP3 yeast inh: -4.5; V-ATPase pH: 10.7*; tim23-1 inh: 5.1; TIM10 inh: -1.4; NALP1 yeast inh: 10.9; tim10-1 inh: 17.5; VATPase regulator: -2.4

Results for CC(=O)N1N=C(c2ccc(C)cc2)OC1c1ccc(Br)cc1 (configuration not stated) ?
NLRP3 yeast inh: 20.2; V-ATPase pH: 9.2; tim23-1 inh: 34.8; TIM10 inh: 12.3; NALP1 yeast inh: 10.2; tim10-1 inh: 38.9

How did CN1CCN(C(=S)NC(=O)c2ccco2)CC1 do in these assays?
NLRP3 yeast inh: 7.1; V-ATPase pH: 11.1*; tim23-1 inh: -3.3; TIM10 inh: -9.9; NALP1 yeast inh: 21.8; tim10-1 inh: 14.5; VATPase regulator: 0.4

What do the screens show for `CCOC(=O)Cc1csc(NC(=O)COc2ccccc2)n1`?
NLRP3 yeast inh: 6.3; V-ATPase pH: 11.3*; tim23-1 inh: 28.5; TIM10 inh: 16.5; NALP1 yeast inh: -11.9; tim10-1 inh: 26.2; VATPase regulator: 0.5

What do the screens show for `CN1CCN(NC(=O)CN(C)S(=O)(=O)c2cc(Cl)ccc2Cl)CC1`?
NLRP3 yeast inh: 14.5; V-ATPase pH: -0.6; tim23-1 inh: 15.7; TIM10 inh: 4.8; NALP1 yeast inh: 17.7; tim10-1 inh: 12.8

Results for CC(=O)c1ccc(S(=O)(=O)Nc2ccc(-n3cnnn3)cc2)cc1 ?
NLRP3 yeast inh: 19.5; V-ATPase pH: 3.4; tim23-1 inh: -12.4; TIM10 inh: 5.4; tim10-1 inh: -14.2

Results for CC(C)CC1C(=O)N(Cc2cn(CCC3OCCCO3)nn2)CCS(=O)(=O)N1Cc1ccc(-c2ccc(F)cc2)cc1 (configuration not stated) ?
V-ATPase pH: 5.5*; VATPase regulator: 0.0

What do the screens show for `CSc1ncccc1C(=O)N1CCCC(C(=O)c2ccc3ccccc3c2)C1` (configuration not stated)?
NLRP3 yeast inh: -15.1; V-ATPase pH: -1.1; tim23-1 inh: 17.8; TIM10 inh: 11.9; NALP1 yeast inh: -5.1; tim10-1 inh: 6.4

What do the screens show for `CCC/C=C/c1ccc(CN2C(CC(C)C)C(=O)N(Cc3cn(CCC4OCCO4)nn3)CCS2(=O)=O)cc1` (configuration not stated)?
V-ATPase pH: 9.2*; VATPase regulator: -2.6

Results for CC(=O)c1c(C)[nH]c(C(=O)COC(=O)COc2ccccc2F)c1C ?
NLRP3 yeast inh: 13.2; V-ATPase pH: 12.5*; tim23-1 inh: 13.7; TIM10 inh: 6.5; tim10-1 inh: 7.7; VATPase regulator: -1.1

Results for Cc1ccc(S(=O)(=O)NCC(=O)N2CCCCC2)cc1 ?
NLRP3 yeast inh: 20.8; V-ATPase pH: 11.6*; tim23-1 inh: 9.9; TIM10 inh: 6.9; NALP1 yeast inh: 2.3; tim10-1 inh: -12.7; VATPase regulator: -41.7

How did Cc1ccccc1OC(C)C(=O)Nc1ccc(S(=O)(=O)N2CCCC2)cc1 (configuration not stated) do in these assays?
NLRP3 yeast inh: 17.9; V-ATPase pH: -6.0; tim23-1 inh: 19.9; TIM10 inh: 7.7; NALP1 yeast inh: -1.1; tim10-1 inh: 19.3

What do the screens show for `CCOC(=O)c1[nH]c2c(c1-c1ccccc1)C(=O)CC(c1ccc(OCC)cc1)C2` (configuration not stated)?
NLRP3 yeast inh: 14.6; V-ATPase pH: 11.3*; tim23-1 inh: -0.7; TIM10 inh: 4.0; NALP1 yeast inh: 24.4; tim10-1 inh: 6.1; VATPase regulator: -5.9

What do the screens show for `CC(Oc1cc(F)ccc1[N+](=O)[O-])C(=O)Nc1ccc(S(=O)(=O)N2CCCC2)cc1` (configuration not stated)?
NLRP3 yeast inh: 3.3; V-ATPase pH: 14.9*; tim23-1 inh: 28.9; TIM10 inh: 22.7; NALP1 yeast inh: 9.5; tim10-1 inh: 15.5; VATPase regulator: -3.3

What do the screens show for `CCOC(=O)C1(C(=O)OCC)NC(=O)CC1CC` (configuration not stated)?
V-ATPase pH: 12.0*; VATPase regulator: -0.5

How did O=C(NNc1nc2ccccc2s1)c1ccc(F)cc1 do in these assays?
NLRP3 yeast inh: 4.7; V-ATPase pH: 5.8*; tim23-1 inh: 7.0; TIM10 inh: 24.8; NALP1 yeast inh: 30.6; tim10-1 inh: 10.3; VATPase regulator: 3.0

Assay outcomes (PubChem)
